Records with an inconclusive call do not appear. Active and inactive are the calls of the source. Unless noted, the call rests on the fitted dose curve; in most records, active means well fitted curve in the direction sought with a large enough effect; inconclusive means small, poorly fitted or top-dose-only effect, or another doubt; inactive means no such curve, though single readings can be large; an effect the other way counts as inactive or inconclusive.
Experiments:
[1] = qHTS to identify inhibitors of the type 1 interferon - major histocompatibility complex class I in skeletal muscle: primary screen against the NCATS Mechanism Interrogation Plate v5.0 (MIPE) Libary (AID 1347411); further: nearly all actives have a fitted effect of over 65% in size; further: potency means the concentration at half of the fitted maximal effect;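 on activity change, negative = inhibition: plate controls were vehicle for no effect and reference inhibitor for full effect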
Procedure, shortened: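 Immortalized human C25cl48 myoblasts with HiBit knocked into endogenous HLA-B*08:01 were stimulated with 4.0 ng/ml IFN-beta and exposed to compounds (11-point 1:3 titration, top 46 uM final) for 24 hrs at 37 C; HiBiT lytic luminescence measured.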

[2] = Primary qHTS for inhibitors of nuclear receptor binding SET domain protein 2 (NSD2) in an isogenic RCH-ACV NSD2 p.E1099K mutant (9B) (AID 1645876); further: nearly all actives have a fitted effect of over 70% in size; further: potency means the concentration at half of the fitted maximal effect
[3] = Primary qHTS for inhibitors of nuclear receptor binding SET domain protein 2 (NSD2) in an RCH-ACV wild type WT cells (2C) (AID 1645877); further: nearly all actives have a fitted effect of over 70% in size; further: potency means the concentration at half of the fitted maximal effect
[4] = NCATS anti-infectives library activity on HEK293 viability as a counter-qHTS vs the C. elegans viability qHTS (AID 1745854); further: on the % scale 0 is the no-effect control and ±100 the full control effect
Procedure, shortened: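 HEK293 cells, 1500 per well, exposed 24 hr at 37C in 5% CO2 to compounds in a 1:5 titration, up to 41.7 uM final. Viability read as CellTiter-Glo luminescence after 10 min at room temperature.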

[5] = molecular target: Glutathione peroxidase 1 (Homo sapiens) (UniProt P07203); assay: Primary qHTS Assay for Inhibitors of Recombinant Selenoprotein Glutathione Peroxidase 1 (GPX1) (AID 1845191); further: nearly all actives have a fitted effect of over 65% in size
Glutathione peroxidase 1 (Homo sapiens), sequence (P07203 whole entry, looked up): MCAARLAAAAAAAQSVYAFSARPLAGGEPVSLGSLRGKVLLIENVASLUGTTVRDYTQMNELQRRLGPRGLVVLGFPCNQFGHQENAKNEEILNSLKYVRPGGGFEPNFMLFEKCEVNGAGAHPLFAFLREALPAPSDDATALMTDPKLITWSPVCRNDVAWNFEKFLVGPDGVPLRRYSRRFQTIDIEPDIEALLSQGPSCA
Procedure, shortened: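 10 nM GPX1 + cpd, 30 min RT; start w/ 1 mM GSH, 0.5 mM cumene hydroperoxide, 0.5 mM NADPH, 100 nM GR, 0.01% BSA; buffer 50 mM Tris-HCl pH 7.5, 2 mM EDTA, 150 mM NaCl; Fl 340/450, 0 & 15 min.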

[6] = molecular target: Phospholipid hydroperoxide glutathione peroxidase GPX4 (Homo sapiens) (UniProt P36969); assay: Primary qHTS Assay for Inhibitors of Recombinant Selenoprotein Glutathione Peroxidase 4 (GPX4) (AID 1845192); conditions: outcome: dose series up to 50 µM unless noted; further: nearly all actives have a fitted effect of over 65% in size; on activity change, negative = inhibition: series mostly up to about 50 µM; on the % scale 0 is the no-effect control and ±100 the full control effect
Phospholipid hydroperoxide glutathione peroxidase GPX4 (Homo sapiens), sequence (P36969 whole entry, looked up): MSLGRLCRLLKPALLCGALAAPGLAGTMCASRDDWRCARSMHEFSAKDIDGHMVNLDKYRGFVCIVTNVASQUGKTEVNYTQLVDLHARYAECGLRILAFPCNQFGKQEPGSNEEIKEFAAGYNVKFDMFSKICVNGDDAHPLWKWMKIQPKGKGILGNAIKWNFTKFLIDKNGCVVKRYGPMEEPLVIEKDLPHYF
Procedure, shortened: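 NADPH consumption, followed by fluorescence at 340/450 nm between 0 and 15 min, reports GPX4 activity via coupled glutathione reductase (100 nM). Enzyme 200 nM was pre-exposed to compound 30 min; 0.5 mM cumene hydroperoxide and 1 mM GSH served as substrates.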

[7] = qHTS drug screen for cell cycle checkpoint inhibitors in PARPi-resistant BRCA-mutant ovarian cancer cell lines. (AID 1963452; calls by dose curve; further: potency means the concentration at half of the fitted maximal effect); conditions: PEO1/OlaR viability, CellTiter-Glo luminescence, 96 h; for Z-AUC: stronger effect = lower value
Procedure, shortened: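 PEO1, PEO4 and PEO1/OlaR ovarian cancer cells, 600 per well, exposed 96 h at 37C to a dilution series. Viability read by CellTiter-Glo luminescence, normalized to DMSO and empty wells; activity summarized as Z-AUC.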

[8] = NCATS anti-infectives library activity on the primary C. elegans qHTS viability assay (AID 1745855; calls by dose curve)
Procedure, shortened: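 Viability is taken from GFP fluorescence of PE254-GFP-FLuc C. elegans imaged by laser cytometry over 7 days. Ten L1 worms per well grow at 21 °C on TOP10 E. coli capsules with titrated compound; levamisole marks toxicity.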

[9] = measured here: PEO1 parental Z-AUC

Compound | Potency [1] | Potency [2] | Potency [3] | Potency [4] | Potency [5] | Potency [6] | Z-AUC [7] | Z-AUC [7, 9] | Z-AUC ([7]; measured here: PEO4 Z-AUC) | Potency [8] | activity change, negative = inhibition [1] | outcome [2] | outcome [3] | outcome [5] | outcome [6] | Potency [7]
COC(=O)C1=C(C)NC(c2ncc(F)cc2F)=N[C@H]1c1ccc(F)cc1Cl | 20.8 µM (active) | 14.8 µM (active) | 13.2 µM (active) | inactive | inactive | inactive | 0.0263 (inactive) | 0.182 | 1.13 | – | – | – | – | – | – | –
Cc1ccc(-c2ccc(C)cn2)nc1 | inactive | inactive | inactive | inactive | – | – | 1.52 (inactive) | 0.85 | 1.74 | – | – | – | – | – | – | –
O=c1[nH]nc2c3c(cccc13)NC(CN1Cc3ccccc3C1)=N2 | inactive | 20.9 µM (active) | 18.6 µM (active) | inactive | inactive | inactive | -0.263 (inactive) | -0.113 | -0.251 | – | – | – | – | – | – | –
Cc1c(-c2cnccn2)ssc1=S | inactive | 16.6 µM (active) | 13.2 µM (active) | inactive | inactive | – | -0.037 (inactive) | 0.595 | 0.421 | inactive | – | – | – | – | – | –
CCc1cc2c(c(OCC(F)(F)F)c(C(=O)NC3CCN(C(=O)CO)CC3)n2C)c(=O)n1CC(=O)c1ccccc1 | inactive | inactive | inactive | – | inactive | inactive | -1.12 (inactive) | -0.345 | 0.581 | – | – | – | – | – | – | –
COc1cc2c(cc1OC)CN(CCc1ccc(-n3nnc(-c4cc(OC)c(OC)cc4NC(=O)c4cc(=O)c5ccccc5o4)n3)cc1)CC2 | – | – | – | – | – | – | 2.8 (inactive) | 2.17 | 2.67 | – | -5.16% [at 0.314 µM] (inactive) | inactive [at 0.588 µM] | inactive [at 0.588 µM] | inactive [at 0.4 µM] | inactive [at 0.409 µM] | –
Cn1cc(/C=C/C(=O)c2cccc(F)c2)cc1/C=C/C(=O)NO | inactive | 14.8 µM (active) | 18.6 µM (active) | inactive | inactive | – | 0.818 (inactive) | 0.213 | 0.291 | – | – | – | – | – | – | –
COc1ccc(Cl)cc1-c1cc(=O)[nH]c(=S)n1CC(N)=O | inactive | inactive | inactive | – | inactive | inactive | 0.0644 (inactive) | 0.00773 | 0.346 | – | – | – | – | – | – | –
CNCCCOc1cc(F)c(-c2c(Cl)nc3ncnn3c2N[C@@H](C)C(F)(F)F)c(F)c1 | inactive | 0.0661 µM (active) | 0.0468 µM (active) | – | inactive | inactive | – | -1.35 | -1.7 | – | – | – | – | – | – | 0.155 µM (active)
